Measurements reported in ChEMBL document CHEMBL3988442, “University of Dundee, Small-Polar-MMV Screening Library” (2021).
About 13,000 (27%) of roughly 48,000 compounds showed an effect of 50% or more. This is one part of the list.

system: Wolbachia pipientis; assay: Anti-Wolbachia Cell-Based Screen; assay type: functional; parameters: scale not given: in the data most compounds retested in dose-response had high values; conditions: 5 µM

Row | SMILES | Percent Effect [%]
1 | Cl.O=C(OCC1CCCN1)c1cccc(NC(=O)c2ccco2)c1 (stereo unspecified) | -13.38
2 | c1csc(CCNC2CCc3ncnn3C2)c1 (stereo unspecified) | -10.08
3 | CN(C)C(=O)c1cc(NC(=O)N2CCCC(C(F)(F)F)C2)ccn1 (stereo unspecified) | -9.482
4 | CCN(CC)C(=O)CN1CCC2(C=Cc3cc(Cl)c(C)cc3O2)CC1 | 113.1
5 | Cc1ccc(CN2Cc3c(C(=O)N(C)C)nn(C)c3C2)s1.O=C(O)C(F)(F)F | -8.124
6 | O=C(COCC1CC1)N1CCCC(n2cccn2)C1 (stereo unspecified) | 4.687
7 | CCCn1ncc(CN(CCN(C)C)Cc2ccsc2)c1C | 0.1145
8 | CSc1ccccc1C(=O)N1CCN(C)C2(CCC(=O)N(C)CC2)C1 (stereo unspecified) | 119
9 | COc1ncccc1NC(=O)N1CCC(CN2CCOCC2)CC1 | 40.61
10 | CC(=O)N1CCC2(CC1)CN(C(=O)C1CC1)c1ccc(F)cc12 | -23.77
11 | Cc1cccc(COC2COC3(CCN(S(C)(=O)=O)CC3)C2)n1.O=C(O)C(F)(F)F (stereo unspecified) | 2.01
12 | CNC(=O)C1CN(C(=O)COc2ccccc2)Cc2cn(C)nc21 (stereo unspecified) | 122.8
13 | Cc1nnc(N2C[C@H](C(=O)NCc3ccco3)[C@@H]3CCO[C@@H]3C2)s1 | 0.8381
14 | Cc1cnn(C(C)C(=O)NCC2CCN(c3cnn(C)c(=O)c3)CC2)c1 (stereo unspecified) | -4.842
15 | CCC(CNC(C)=O)(OC)c1ccccc1 (stereo unspecified) | -7.237
16 | O=C(C1=CCCC1)N1CCC[C@]2(C[C@@H](OCc3ccncc3)CO2)C1.O=C(O)C(F)(F)F | -18.3
17 | COCCN1CCc2cc(C(=O)N(C)C)c(NCC3CC3)nc2CC1.O=C(O)C(F)(F)F.O=C(O)C(F)(F)F | 1.501
18 | O=C1N(Cc2ccccn2)C[C@H]2CN(S(=O)(=O)c3ccccc3)CCN12 | -3.737
19 | CC(C)(C)OC(=O)N1CCN(c2ccc(F)cc2)CC1C(=O)O (stereo unspecified) | 89.96
20 | CN(Cc1ccccc1)C(=O)CN1CCCC(Cn2cncn2)C1 (stereo unspecified) | 97.22
21 | Cc1cccc(-c2ccc(C(=O)NCC3CCCO3)c(=O)[nH]2)c1 (stereo unspecified) | 118.6
22 | Cc1ccc(S(=O)(=O)NC(=O)c2cccc3c2OCCO3)c(C)c1 | -13.25
23 | CCN1CC(CN(C)Cc2nc(-c3ccc(F)cc3)oc2C)CC1=O (stereo unspecified) | 117.1
24 | CCOC(=O)C1CCCCN1Cc1c[nH]nc1-c1cc2ccccc2o1 (stereo unspecified) | 10.01
25 | C[C@@H]1CN(Cc2cc(C3CCCCC3)no2)CC[C@]1(C)O | 4.197
26 | CN(CCN1CCN(c2ccccc2)CC1)C(=O)Nc1ccncc1 | -6.47
